HCMV inh – inhibitors of human cytomegalovirus | HFF cells, HCMV-luciferase reporter, 72 h; active compounds read low | 4.5% of 410,000 active | activity change, negative = inhibition, % at 57.5 µM; in the data active = activity change below about -60%; inconclusive = no clear call, values can overlap the other calls; inactive = above about -39%
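After 16 h attachment at 37C, HFF cells received test compound and HCMV-luciferase (1 PFU/cell); reporter luminescence read 72 h later, data normalized against buffer-only and known inhibitor Salinomycin.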
MARV entry inh – blocks Marburg virus binding to or entry into cells | AID 540276 | Potency, µM (doses to about 37.8 µM), inactives show at the top dose activity change, negative = inhibition, usual class: inhibitors | Marburg virus pseudotyped entry inhibition, cell reporter | 1.8% of 300,000 active; calls by dose curve; tested in HEK293 cells; note: potency is the fitted concentration of half-maximal effect
FMDV antiviral – foot and mouth disease virus antiviral activity; FMDV antiviral cell-based qHTS; Potency, µM (doses to about 57.9 µM), without a hit: at the highest dose activity change, negative = inhibition, hits mostly inhibitors; 1.2% of 410,000 active; calls by dose curve; tested in HEK293T cells; note: read-out not given here; potency is the fitted concentration of half-maximal effect; nearly all actives have a fitted effect of over 45% in size
HCV inh – blocks hepatitis C virus. Huh7.5.1 HCVcc-Cre infection, luciferase reporter, 44 h. Potency, µM (top dose mostly 41.8 µM), without a hit: at the top dose activity change, negative = inhibition, usual class: inhibitors. AID 651820. 3.4% of 340,000 active; note: potency is the fitted concentration of half-maximal effect
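Infectious HCVcc-Cre (~0.5 moi) was added to cells just after compound, with cells seeded 4 h earlier at 1,000 per well. Luciferase activity after 44 h culture reported infection; substrate was incubated 15 min at room temperature before reading.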
FBPA Giardia inh – inhibitors of Giardia lamblia fructose-1,6-bisphosphate aldolase; A8B2U2; purified Giardia FBPA; Potency, µM (doses to about 59.6 µM), inactives show at the top dose activity, negative = inhibition, most hits filed as inhibitors; 0.71% of 290,000 active; AID 2451; note: potency is the fitted concentration of half-maximal effect; nearly all actives have a fitted effect of over 55% in size
Target sequence (A8B2U2 whole entry, looked up): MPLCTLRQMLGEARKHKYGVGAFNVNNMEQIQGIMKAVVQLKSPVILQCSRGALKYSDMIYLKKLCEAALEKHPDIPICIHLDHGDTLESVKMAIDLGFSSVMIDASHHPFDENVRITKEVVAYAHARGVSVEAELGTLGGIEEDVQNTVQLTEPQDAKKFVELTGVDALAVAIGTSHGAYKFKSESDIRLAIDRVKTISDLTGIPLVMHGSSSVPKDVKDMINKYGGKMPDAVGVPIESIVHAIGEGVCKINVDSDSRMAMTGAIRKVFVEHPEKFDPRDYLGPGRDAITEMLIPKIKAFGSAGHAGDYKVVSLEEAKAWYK
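Giardia FBPA (40 nM reagent) was preincubated 10 min at RT with compound (up to 57.5 uM final), then substrate plus GAPDH/TPI/NAD/arsenate coupling system with diaphorase/resazurin was added; resorufin fluorescence (525/598 nm) was read after 20 min.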
LASV entry inh – inhibitors of Lassa virus binding or cell entry; Lassa virus pseudotype entry inhibition, cell reporter; Potency, µM (doses to about 37.9 µM), inactives show at the top dose activity change, negative = inhibition, hits mostly inhibitors; 1.2% of 300,000 active; calls by dose curve; tested in HEK293 cells; note: potency is the fitted concentration of half-maximal effect; nearly all actives have a fitted effect of over 50% in size
* marks the source's active call; other numbers are inactive results; ? = inconclusive; nt = no result given; ! = a repeat was not active; [ ] = dose if it differs, or a comment. A selection: hits, their analogues and other compounds. The true share with any hit is near 8.3%. Unless noted, calls come from the whole dose curve; as a rule, active = well fitted curve in the direction sought with a large enough effect; inconclusive = small, poorly fitted or top-dose-only effect, or another doubt; inactive = no such curve, though single readings can be large; an effect the other way counts as inactive or inconclusive. % is set by controls: 0 for no effect and ±100 for the full control effect.

SMILES | HCMV inh | MARV entry inh | FMDV antiviral | HCV inh | FBPA Giardia inh | LASV entry inh
N#Cc1cccc(-c2nc3cnc(N4CCOCC4)nc3n(C3CC3)c2=O)c1 | nt | nt | 0.0% | nt | 1.3% | nt
COc1ccccc1C(C[N+](=O)[O-])c1c(N)n(C)c(=O)n(C)c1=O (centres undefined) | -97.1* | nt | 31.6µM* | 11.2µM* | 1.3% | nt
COc1ccc([C@@H]2[C@@H](C(=O)N3CCOCC3)CC(=O)N2C(=O)c2ccccc2)cc1 | 10.0 | nt | nt | nt | nt | nt
COc1ccc(/C=N/NC(=O)c2ccc(N(C)S(=O)(=O)c3ccccc3)cc2)c(OC)c1 | -3.6 | nt | -18.1% | -26.4% | -0.2% | nt
COc1ccc(CN2C(=O)C(n3cccc3)c3cc(F)ccc32)cc1 (centres undefined) | -17.7 | nt | nt | nt | nt | nt
CC(=O)n1cc(C(C[N+](=O)[O-])SCCN)c2ccccc21 (centres undefined) | nt | 20.6µM* | ? | ? | ? | ?
CC1=CC[C@@H](COc2ccccc2)O[C@@]2(C1)C(=O)N(Cc1ccc(F)cc1)c1cccc(Br)c12 | nt | -10.4%[14.2 µM] | nt | nt | nt | nt
CCn1nc(C)c(/C=C/C(=O)Nc2ccc(C)cc2C)c1C | -72.7* | -0.2% | -25.7% | -28.0% | -9.6% | ?
O=C(NC12CC3CC(CC(C3)C1)C2)c1ccc([N+](=O)[O-])o1 | -69.8* | nt | ? | -4.7% | 2.3% | nt
CCOc1ccc(-c2cc(C(=O)O)c3ccccc3n2)cc1 | 69.1 | 20.6µM* | ? | -4.1% | 0.3% | 11.6µM*
Cc1ccc(C(C)C)c(OC(C)C(=O)NCC2(N(C)C)CCCCC2)c1 (centres undefined) | -38.5 | ? | -27.0% | nt | nt | -0.9%[46.1 µM]
Cc1cc(C)c2c(n1)SCCN2C(=O)Nc1ccc(C(=O)Nc2ccc(C(C)C)cc2)cc1 | 0.0 | nt | ? | nt | nt | ?
COc1ccc(C(=O)/C=C/C(=O)N(CC(=O)NC2CCCCC2)Cc2ccccc2OC)c(O)c1 | -97.5* | ? | 7.94µM* | ? | 6.8% | ?
OC[C@H]1O[C@@H](n2cnc3cc(Cl)c(Cl)cc32)[C@H](O)[C@H]1O | nt | nt | -18.2% | nt | -1.7% | nt
CCCCCCNC(=O)O[C@H]1Cn2c(=O)ccc(=O)n2[C@@H]2CN(S(=O)(=O)c3ccc(C)cc3)C[C@]12O | -89.0* | nt | 17.8µM* | nt | nt | nt
CCC(C(=O)Nc1cccc(C#N)c1)n1nc(-c2ccccc2)ccc1=O (centres undefined) | -28.4 | ? | -17.9% | nt | nt | -8.0%[46.1 µM]
C#CC(C)(C)NS(=O)(=O)c1cc(-c2nnc(Nc3ccc(C)cc3)c3ccccc23)ccc1C | -86.6* | ? | 32.2% | nt | nt | ?
CCSc1ccc([C@@H]2[C@H]3C(=O)N(CC)C(=O)[C@H]3[C@]3(C(=O)OC)CCCCN23)cc1 | 18.9 | nt | -14.7% | 4.3% | nt | nt
COc1ccc(/C=C/CN2CCCC(CCC(=O)NCc3ccc(F)c(F)c3)C2)cc1 (centres undefined) | -21.4 | 7.94µM* | -28.2% | ? | -1.0% | 0.4%
Cc1ccccc1Cn1c(C)c(C(=O)N(C)Cc2ccc(F)cc2)sc1=O | -60.2* | nt | -16.7% | nt | nt | nt
NC(=Nc1nc(-c2ccccn2)cc2ccccc12)c1ccccn1 | -100.8* | ? | 0.0% | ? | nt | 0.562µM*
CCOc1ccccc1C(=O)Nc1c(NC)c2ccccc2oc1=O | 21.3 | -16.5%[46.1 µM] | -13.0% | nt | nt | ?
O=C1NC(c2cccc3ccccc23)Nc2ccccc21 (centres undefined) | -69.0* | ? | 5.3% | 0.3% | nt | ?
Cc1onc(-c2ccccc2Cl)c1C(=O)Oc1ccc(Cl)cc1Cl | ? | nt | -12.4% | nt | nt | -4.7%[46.1 µM]
COc1ccc(OC)c(NC(=O)N2CC(C)Oc3ccc(C)cc32)c1 (centres undefined) | 4.1 | nt | -11.9% | nt | nt | -27.5%[46.1 µM]
SMILES | HCMV inh | MARV entry inh | FMDV antiviral | HCV inh | FBPA Giardia inh | LASV entry inh
COc1ccccc1CNc1cc(-c2cccc(C#N)c2)ncn1 | nt | nt | -16.6% | nt | -4.3% | nt
CCOC(=O)c1cnc(-n2nc(C)cc2C)nc1NC | -8.1 | -6.9% | 45.6% | -13.3% | ? | 10.4%
CCOC(=O)N1CCc2c(sc3c2c(=O)n(-c2ccc(F)cc2)c(=O)n3CC(=O)c2ccc(Cl)cc2)C1 | -18.1 | -17.0%[46.1 µM] | -20.2% | nt | nt | -1.7%[46.1 µM]
Cc1ccc2cc(CCNC(=O)CC(C)C)c(=O)[nH]c2c1 | -67.5* | nt | -13.3% | -0.5% | -2.1% | nt
COc1cc2cnc(-c3ccccc3)cc2cc1OC | 117.8 | nt | 11.2% | 22.4µM* | nt | nt
COCc1cc(CN2CCN(C)CC2)c(O)c2ncccc12 | ? | ? | -9.0% | ? | ? | ?
CC(=O)Nc1ccc(Nc2cc(C)nc3c(-c4ccc(Cl)cc4)cnn23)cc1 | -70.1* | ? | 10.8% | ? | 8.4% | ?
C=CCC(Nc1ccc(OC)cc1)(C(=O)OCC)c1ccccc1 (centres undefined) | nt | ? | nt | nt | 3.7% | ?
Cc1cnc(C)c(-c2cccc3c2OC(CNC(=O)C[C@@H]2C[C@@H](C)NC(=S)N2)C3)n1 (some centres undefined) | nt | nt | -4.7% | nt | nt | nt
CN1CCN(C2=Nc3cc(Cl)ccc3Nc3ccccc32)CC1 | ? | 12.6µM*! | -18.8% | 0.1%[8.37 µM] | -0.4% | -14.0%
CCN(C(=O)C1CCN(S(=O)(=O)c2cc(Br)cc3c2N(C(C)=O)CC3)CC1)c1cccc(C)c1 | -1.6 | ? | -27.4% | nt | nt | -23.5%[46.1 µM]
COc1ccc(C[C@@H]2NC[C@H](O)[C@@H]2OC(C)=O)cc1 | nt | nt | nt | nt | 0.7%[21.7 µM] | nt
COc1ccccc1N1CCN(Cc2ccc(OC)c(OC)c2OC)CC1 | 54.2 | ? | -12.2% | -11.9% | -28.2% | -10.6%
CCOC(=O)c1cccc(NC(=O)COc2nsnc2N2CCOCC2)c1 | -0.6 | ? | 25.1µM* | ? | 10.7% | nt
CN(C)c1nc(OCCNC(=O)Nc2ccccc2)nc(N2CCCCC2)n1 | -28.0 | -17.1% | -10.6% | 11.2µM* | 9.2% | -16.8%
CCOc1c(S(=O)(=O)NC2CC(C)(C)NC(C)(C)C2)ccc(Cl)c1Cl | -33.7 | 10µM* | -2.1% | ? | 0.7% | -24.8%[46.1 µM]
COC(=O)c1ccccc1C[C@]1(C(=O)OC)C=C[C@H](C)[C@@H](c2ccccc2)N1C(=O)C(F)(F)F | nt | -16.1%[14.2 µM] | nt | nt | 0.1% | ?
Cc1cc(C(=O)c2ccccc2)c(NC(=O)CCl)s1 | 53.1 | 1µM* | ? | ? | -0.6% | -16.5%
CCOc1ccccc1NC(=O)c1ccc2c(Cl)c3c(nc2c1)CCC3 | 30.6 | ? | 28.9% | nt | nt | 18.6%[46.1 µM]
Cc1cc(C)c2c(=O)n3c(nc2c1)C(Cc1ccccc1)NC(=O)c1cc2ccccc2cc1-3 (centres undefined) | -71.9* | nt | ? | nt | nt | nt
Cc1nc(-c2ccncc2)sc1C(=O)Nc1ccc(Br)cc1 | -72.0* | ? | -7.6% | -6.6% | 2.3% | 2.6%[46.1 µM]
CC(C)c1c(C(=O)N2CCCCC2c2cccnc2)cnn1-c1nccc(-c2cccs2)n1 (centres undefined) | nt | nt | -18.0% | nt | nt | nt
O=C1OCC2OC(O)C(O)C(O)C2OC(=O)c2cc(O)c(O)c(O)c2-c2c(O)c(O)c3oc(=O)c4c(c(O)c(O)c5oc(=O)c2c3c54)-c2c1cc(O)c(O)c2O (centres undefined) | nt | nt | nt | nt | 3.97µM* | nt
COc1ccc(N2CSC3=C(C#N)C(c4ccc(OC)c(OC)c4)CC(=O)N3C2)c(OC)c1 (centres undefined) | -2.3 | nt | -0.6% | -12.9% | 1.41µM* | nt
